Inconclusive results are not listed. Active and inactive are the calls of the source. The call rests on the fitted dose curve; in most records, active means well fitted inhibition curve with a large enough effect; inconclusive means small, poorly fitted or top-dose-only effect; inactive means flat fitted curve, though single readings scatter. Square brackets hold non-standard residues; d marks the D form. Peptide text beside a SMILES is read from it. * marks the point of attachment. Dolaproine = CO[C@@H]([C@@H]1CCCN1)[C@@H](C)C(=O)O; Dil = CC[C@H](C)[C@H](NC)[C@@H](CC(=O)O)OC; NMe2Val = CC(C)[C@@H](C(=O)*)N(C)C; X1 = C[C@@H](N*)[C@@H](O)c1ccccc1; NMeV = CN[C@H](C(=O)O)C(C)C
Assay: Identification of antibody-drug conjugate (ADC) payloads which are substrates of ATP-binding cassette drug efflux transporters: ABCB1-HeLa-KB-8-5-11 cell line
Conditions: KB-8-5-11 (P-gp overexpressing HeLa) viability, CellTiter-Glo, 48 h
Excerpt: Antibody-drug conjugates (ADCs) feature an antibody recognizing a specific protein joined to a potent toxic payload. Numerous antibody-drug conjugates have received FDA approval; however, clinical resistance arises. Resistance mechanisms include decreased expression or mutation of the antibody target, impaired payload release, or increased expression of ATP-binding cassette (ABC) efflux transporters associated with multidrug resistance. We therefore sought to characterize the interaction of ABC multidrug transporters with ADC payloads. We performed a high-throughput screen with 27 common ADC payloads using cells lines expressing ABC transporters P-glycoprotein (P-gp, encoded by ABCB1) or ABCG2 (encoded by ABCG2). Confirmatory assays were also performed using cells transfected to express P-gp, ABCG2, or MRP1 (encoded by ABCC1). Several commonly used ADC payloads were substrates of P-gp, including calicheamicin gamma1, monomethyl auristatin E, DM1, and DM4. All the pyrrolobenzodiazepines tested - SJG136, SGD-1882, SG2057, and SG3199 - were substrates of P-gp, ABCG2, and MRP1. […] These findings highlight the risk of transporter-mediated resistance with certain ADC payloads and underscore the importance of selecting payloads that evade ABC transporter recognition in future ADC development.
HEK-293 cells were transfected with empty vector (pcDNA) or vector containing the human ABCB1 (MDR-19), ABCG2 (R-5), or ABCC1 gene (MRP1) and were maintained in EMEM with 2 mg/mL G418 added to maintain transporter expression. The HeLa derivative KB-3-1 and the P-gp overexpressing KB-8-5-11 subline were maintained in DMEM; KB-8-5-11 additionally received 100 ng/mL colchicine. H460 parental cells were obtained from the Division of Cancer Treatment and Diagnosis Tumor Repository, National Cancer Institute at Frederick, MD and were cultured in RPMI. The ABCG2 expressing subline H460 MX20 was generated by selecting H460 cells in 20 nM mitoxantrone. Media in all cases was supplemented with 10% FBS and 1% penicillin-streptomycin. We explored 27 common ADC payloads, in two orthogonal, paired cell line sets-a drug selected and transfected set for each transporter--to identify substrates of the ABC transporters P-gp and ABCG2. Compounds were sourced from Levena Biopharma (San Diego, CA), Selleck Chem (Houston, TX), ChemieTek (Indianapolis, IN), or Microsource Discovery Systems (Gaylordsville, CT). Screening was performed as previously described. Briefly, cells were plated at a density of 500 cells/well in 1536 well plates with compounds added using a 1536-head pin tool (Kalypsys, San Diego CA). Cells were incubated with cytotoxic drugs and processed with CellTiter Glo reagent (Promega, Madison, WI) to determine viability after 48 hours. P-gp substrates were identified by comparing compound activity between paired sets of low-expressing (sensitive) and over-expressing (resistant) cell lines.

SMILES | Potency
COc1cc2cc(c1Cl)N(C)C(=O)C[C@H](OC(=O)[C@H](C)N(C)C(=O)CCS)[C@]1(C)OC1[C@H](C)C1C[C@@](O)(NC(=O)O1)[C@H](OC)/C=C/C=C(\C)C2 (some centres not stated) | 106 nM (active)
COc1cc2cc(c1Cl)N(C)C(=O)C[C@H](OC(=O)[C@H](C)N(C)C(=O)CCC(C)(C)S)[C@]1(C)OC1[C@H](C)C1C[C@@](O)(NC(=O)O1)[C@H](OC)/C=C/C=C(\C)C2 (some centres not stated) | 26.5 nM (active)
CC[C@H](C)[C@@H]([C@@H](CC(=O)N1CCC[C@H]1[C@H](OC)[C@@H](C)C(=O)N[C@@H](Cc1ccccc1)C(=O)O)OC)N(C)C(=O)[C@@H](NC(=O)[C@H](C(C)C)N(C)C)C(C)C (NMe2Val-V[Dil][Dolaproine]F-OH) | 265 nM (active)
CC[C@H](C)[C@H](NC(=O)[C@H]1CCCCN1C)C(=O)N(C)[C@H](C[C@@H](OC(C)=O)c1nc(C(=O)N[C@@H](Cc2ccccc2)C[C@H](C)C(=O)O)cs1)C(C)C | 10.6 nM (active)
CC[C@@]1(O)C(=O)OCc2c1cc1n(c2=O)Cc2cc3ccccc3nc2-1 | 334 nM (active)
CC[C@H](C)[C@@H]([C@@H](CC(=O)N1CCC[C@H]1[C@H](OC)[C@@H](C)C(=O)N[C@H](C)[C@@H](O)c1ccccc1)OC)N(C)C(=O)[C@@H](NC(=O)[C@@H](NC)C(C)C)C(C)C (H-[NMeV]V[Dil][Dolaproine]-X1) | 211 nM (active)
CC[C@H](C)[C@@H]1NC(=O)CNC(=O)[C@H]2Cc3c([nH]c4cc(O)ccc34)S(=O)C[C@H](NC(=O)CNC1=O)C(=O)N[C@@H](CC(N)=O)C(=O)N1C[C@H](O)C[C@H]1C(=O)N[C@@H]([C@@H](C)[C@@H](O)CO)C(=O)N2 (some centres not stated) | 4720 nM (active)
COc1cccc2c1C(=O)c1c(O)c3c(c(O)c1C2=O)C[C@@](O)(C(=O)CO)CC3OC1CC(N2CCOC(OC)C2)C(O)C(C)O1 (some centres not stated) | 13.3 nM (active)
CC[C@H](C)[C@@H]([C@@H](CC(=O)N1CCC[C@H]1[C@H](OC)[C@@H](C)C(=O)N[C@H](C)[C@@H](O)c1ccccc1)OC)N(C)C(=O)[C@@H](NC(=O)[C@H](C(C)C)N(C)C)C(C)C | 52.9 nM (active)
COc1cc2cc(c1Cl)N(C)C(=O)C[C@H](OC(=O)C(C)C)[C@]1(C)O[C@H]1[C@H](C)[C@@H]1C[C@@](O)(NC(=O)O1)[C@H](OC)C=CC=C(C)C2 | 4.7 nM (active)
CC[C@H](C)[C@H](NC(=O)[C@H]1CCCCN1C)C(=O)N(C)[C@H](C[C@@H](OC(C)=O)c1nc(C(=O)O)cs1)C(C)C | 4200 nM (active)
COc1cc2cc(C(=O)N3C[C@@H](CCl)c4c3cc(O)c3ccccc43)[nH]c2c(OC)c1OC | 1.3 nM (active)

— PubChem BioAssay AID2061304 (National Center for Advancing Translational Sciences (NCATS), 2025)
